The panel holds about 83,000 compounds, 20% with a hit somewhere; the sample as a whole holds those more often.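 Each cell line was grown in a 96-well plate and treated with one concentration of compound for 48 hours. Values below 10 were considered active.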 A number with no mark means an inactive call. Active and inactive are the calls of the source.

The test system of the test is MDA-MB-468 breast. Description: NCI-60 one-dose screen, 48 h (100 = growth as untreated, 0 = no growth, -100 = all killed). The note with it: 10 µM unless noted.
Take `COC(=O)c1nc(=S)[nH]c(C(=O)OC)c1C(=O)c1ccccc1`: the growth is 97.3%.
The figure for `O=C(c1ccc(O)cc1)C1[C@H](c2ccc(Cl)cc2)[C@@H](c2ccccc2)NC12C(=O)Nc1ccc(Cl)cc12` (stereo not given in full) is 39.4%; for `ClCc1cccc(CSc2ncnc3c2ncn3Cc2cccc(CCl)c2)c1` it is -89.3% (active).
The figure for `COc1cc2oc(-c3cccc(NC(=O)c4cccc([N+](=O)[O-])c4)c3)cc(=O)c2c(OC)c1OC` is -1.02% (active).
In the case of `C=C1C(=O)O[C@H]2[C@H]1CC/C(COC(=O)NCCc1ccc(Br)cc1)=C\CC[C@@]1(C)O[C@@H]21` it was 4.63% (active); in that of `COc1cc(NC(=O)c2cccc(-c3cc(=O)c4c(OC)c(OC)c(OC)cc4o3)c2)cc(OC)c1OC`, 47.4%.
On to `O=C(Nc1ccc(-n2cc(-c3ccncc3)c(-c3ccc(O)c(Cl)c3)n2)cc1)c1cc(C(F)(F)F)cc(C(F)(F)F)c1`, for which the growth was 64.9%.
In the case of `CCOC(=O)CC1C(COC(=O)NC)OC(n2cnc3c(NC(=O)Nc4ccccc4)ncnc32)C1O[Si](C)(C)C(C)(C)C` (stereo not given) it was 61.9%; in that of `O=C(CCc1nnc2sc(Cc3ccccc3Cl)nn12)c1nc2ccccc2[nH]1`, 84.5%.
The figure for `CCCCN(CCCC)c1ccc(C(=O)O)cc1` is 101%; for `O=C(Cn1cncn1)Nc1ccc(-c2nc3ccccc3s2)cc1` it is -29.7% (active).
The figure for `COc1cccc(CNC(=O)c2cccc(C3CC(=O)c4c(cc(OC)c(OC)c4OC)O3)c2)c1` (stereo not given) is 20.5%; for `CCSc1oc(-c2ccccc2)nc1[P+](c1ccccc1)(c1ccccc1)c1ccccc1` it is -37.6% (active); for `Cc1ccc(S(=O)(=O)c2ccc3[nH]c(=O)[nH]c(=O)c3c2)cc1` it is 102%.
As to `Fc1cc(-c2cnc3nonc3n2)c(Cl)cc1Cl`, the growth is 61.8%.
Regarding `CCCC(C(=O)OCC)C(C)OC(=O)OCC` (stereo not given), the growth was 101%.
The figure for `CCCCc1ccc2nc(NC(=O)OC)[nH]c2c1` is 22.3%; for `N#Cc1c2c(nn(-c3ccccc3)c1=O)C(O)=C([N+](=O)[O-])C(c1ccccc1)C2` (stereo not given) it is 64.1%.
The figure for `O=C1c2ccccc2CCC12OC2c1cn(-c2ccccc2)nc1-c1ccc(Cl)cc1` (stereo not given) is 92.5%.
In the case of `Cc1cc(CSc2ccc(Cl)cc2)ccc1N` it was 102%.
As for `N#Cc1c(-c2ccc(Cl)cc2)nc2c(c(-c3ccccc3)nn2-c2ccccc2)c1-c1ccc(O)cc1`, the growth was 31.2%.
The figure for `O=C1N=C(c2c(-c3[nH]c(=O)c4ccc(Br)cc4c3O)c(O)c3ccccc3c2O)C(=O)c2cc(Br)ccc21` is -11.5% (active); for `O=C(Nc1ccc(NC(=O)c2cc(=O)[nH]c3ccccc23)cc1)Nc1cccc(Cl)c1` it is 64.4%; for `Cc1ccc(-c2csc(N/N=C/c3cccs3)n2)cc1` it is 65.1%.
In the case of `C#Cc1ccc(NC(=O)c2ccc(/C=C/C(=O)c3nccn3C)cc2)cc1` it was -54.6% (active); in that of `CCC(C)(O)CCC(C)(O)CC` (stereo not given), 106%; in that of `O=C(CSc1nnc(-c2ccc(Cl)cc2)n1-c1ccccc1)Nc1ccc(Br)cc1`, 59.1%.
The figure for `O=C1/C(=C\c2cn(Cc3ccccc3)c3ccc(Br)cc23)c2ccccc2N1c1c(Cl)cccc1Cl` is 84.1%; for `CCc1onc(-c2ccc(OC)cc2)c1-c1ccccc1OCCN(CC)CC` it is 80%.
Take `Cc1cc(/C=C2\SC(=Nc3ccccc3)N(C3CCCC3)C2=O)c(C)n1-c1ccc(Cl)cc1`: the growth was -84.2% (active).
In the case of `COc1ccc(OC)c(C2OC(c3ccc4ccccc4c3O)=NN2C(C)=O)c1` (stereo not given) it was 53.9%; in that of `CCOC(=O)c1ccc2c(c1)[n+](=O)c(C(C)=O)c(C(F)(F)F)n2[O-]`, -37% (active); in that of `N/C(=N\C(N)=N\c1nc2ccccc2s1)c1ccnc(Cl)c1`, 51.9%.
The figure for `CS(=O)(=O)c1nccc(-c2c(-c3ccc(F)c(OCc4ccc(F)cc4)c3)nc3sccn23)n1` is -37.2% (active); for `COc1cccc(/C=C/C(=O)Nc2cc(OC)c3c(c2)OCO3)c1` it is 92.6%.
The figure for `C/C(N)=C(\C#N)C(=O)c1ccccc1` is 97.7%; for `COc1ccc(CCO)cc1` it is 101%.
As to `Cc1cc(C)cc(C(=O)Nc2cccc(C#Cc3cccc4[nH]nc(N)c34)c2)c1`, the growth was 43%.
The figure for `O=C(O)C1CSC(c2ccccc2)N1` (stereo not given) is 96.7%; for `COc1c(-c2cc(-c3ccc(C)o3)[nH]c(=O)n2)c(O)cc2occc12` it is 25.8%.
